PubChem BioAssay (NCATS)
Inconclusive results are not listed. Values without a mark were called inactive. The source made the active and inactive calls. Calls come from the whole dose curve; as a rule, active = well fitted inhibition curve with a large enough effect; inconclusive = small, poorly fitted or top-dose-only effect; inactive = flat fitted curve, though single readings scatter. *1 amine or outer side, *2 acyl side, *3 side chain or, on linkers, in order; H or OH if unused. Where a SMILES comes first, the peptide text is derived from it. Bridges are numbered along the chain shown (N, C = ends). [ ]: non-standard residue; d: D form. The star is where a group is joined. X5 = NC1=N[C@@H]([C@H](N[*:1])C(=O)[*:2])C[C@H](O)N1; ΔAla(Z-3-ureido) = NC(=O)N/C=C(\N)C(=O)O; β3hOrn = NCCC[C@H](N)CC(=O)*; Dap = NC[C@H](N)C(=O)O

test system: astro; assay: Drug repurposing screens with cells derived from glioblastoma tumor samples (AID 1345199); settings: viability, ATP luminescence, 48 h; series mostly up to 45.9 µM; activity, negative = cell killing: at the top concentration; note: nearly all actives have a fitted effect of over 40% in size
Protocol: CD133+ cells were isolated from GBM patient biopsies and cultured as neurospheres. Neurospheres from four patients were used to screen the NCATS pharmaceutical collection (NPC) library of approved drugs and bioactive compounds. […] The neurospheres were incubated with drugs for 48 hours in 1536-well format, then assayed with an ATP content cell viability assay. […] These hits were cherry picked to confirm activity in the four original GBM lines screened plus three other slower growing GMB lines (unable to yield enough cells for a full primary screen). Variable activities of the confirmed primary hits in the different GBM patient lines were observed. The patient line 206 responded to the greatest number of compounds and line 923 responded to the least amount of active compounds.
% is set by controls: 0 for no effect and ±100 for the full control effect; potency is the fitted concentration of half-maximal effect.

Compound | activity, negative = cell killing | Potency
CCC(Cc1c(I)cc(I)c(O)c1I)C(=O)O (stereo not given) | -14% | 
CC(C)[C@H](N)C(=O)OCC(CO)OCn1cnc2c(=O)[nH]c(N)nc21 (stereo not given in full) | -13.4% | 
COc1ccc(C(=O)CCC(=O)O)c2ccccc12 | -11.7% | 
CC12CCC(C1)C(C)(C)C2=O (stereo not given) | -6.82% | 
NCCC[C@H](N)CC(=O)N[C@H]1CNC(=O)[C@H]([C@H]2C[C@H](O)NC(N)=N2)NC(=O)/C(=C/NC(N)=O)NC(=O)[C@H](CO)NC(=O)[C@H](CO)NC1=O (β3hOrn-[Dap]SS[ΔAla(Z-3-ureido)][X5]; lactam 1-C) | -13.4% | 
CCCCC(O)c1ccccc1 (stereo not given) | -10.9% | 
CC1(C)S[C@@H]2[C@H](NC(=O)C3(N)CCCCC3)C(=O)N2[C@H]1C(=O)O | -11.1% | 
CSCCC(N)C(=O)O (stereo not given) | -21.7% | 
CN1CCN(C(c2ccccc2)c2ccc(Cl)cc2)CC1 (stereo not given) | -27.8% [at 21.2 µM] | 
OCl | -13.4% | 
C=C(C)C1CC=C(C)CC1 (stereo not given) | -11.2% | 
C=Cc1ccc(S(=O)(=O)O)cc1 | -17.9% | 
CC(C)C[C@H](NC(=O)[C@@H](COC(C)(C)C)NC(=O)[C@H](Cc1ccc(O)cc1)NC(=O)[C@H](CO)NC(=O)[C@H](Cc1c[nH]c2ccccc12)NC(=O)[C@H](Cc1cnc[nH]1)NC(=O)[C@@H]1CCC(=O)N1)C(=O)N[C@@H](CCCN=C(N)N)C(=O)N1CCC[C@H]1C(=O)NNC(N)=O |  | inactive
O=P(O)(O)OC[C@H]1O[C@](O)(COP(=O)(O)O)[C@@H](O)[C@@H]1O | -2.7% | 
CC(C)(CO)[C@@H](O)C(=O)NCCCC(=O)O | 3.1% | 
c1ccc2cc(C3=NCCN3)ccc2c1 | -13.9% | 
FC(F)(F)C(F)(F)C(F)(F)C(F)(F)C(F)(F)F | -7.95% | 
C[Si](C)(C)O[Si](C)(C)C | -22.7% | 
CCCC(=O)O | -4.05% | 
CC(=O)[C@H]1CC[C@H]2[C@@H]3C=CC4=CC(=O)CC[C@@]4(C)[C@H]3CC[C@]12C | -13.8% [at 21.2 µM] | 

Compound | activity, negative = cell killing | Potency
CCCCC/C=C\C/C=C\C/C=C\CCCCC(=O)O | -12.8% | 
CC1=C[C@H](O)CC(C)(C)[C@H]1/C=C/C(C)=C/C=C/C(C)=C/C=C/C=C(C)/C=C/C=C(C)/C=C/C1=C(C)C[C@@H](O)CC1(C)C | -20.9% | 
CCOC(C)OCC | -6.06% | 
CCOc1ccc(NC(=S)Nc2ccc(OCC)cc2)cc1 | 5.06% | 
Cc1cccc(Nc2ncccc2C(=O)O)c1C | -14.4% | 
O=C(O)c1ccc(OCCn2ccnc2)cc1 | -14.3% | 
CCCCC[C@H](O)/C=C/[C@@H]1[C@H]2C/C(=C/CCCC(=O)O)O[C@H]2C[C@H]1O | -11% | 
CCc1ncnc2cc(OC)c(OC)cc12 | -15.4% | 
O=C(/C=C/c1cccc(F)c1)NC1CC1 | -7.2% | 
O=C(O)CCC/C=C\C[C@@H]1[C@@H](/C=C/[C@@H](O)COc2cccc(C(F)(F)F)c2)[C@H](O)C[C@@H]1O | -10.5% | 
C[C@]12CC[C@@H]3c4ccc(O)cc4CC[C@H]3[C@@H]1CC[C@@H]2OP(=O)(O)O | -29.3% | 
CCC(C)[C@@H](N)C(=O)O (stereo not given in full) | -11.9% | 
CC(O)CN(C)C (stereo not given) | 0.0943% | 
Cc1cc(-c2ccc(N=Nc3ccc4c(S(=O)(=O)O)cc(S(=O)(=O)O)c(N)c4c3O)c(C)c2)ccc1N=Nc1ccc2c(S(=O)(=O)O)cc(S(=O)(=O)O)c(N)c2c1O |  | 17.8 µM (active)
C/C(=C\C(=O)OCCCCCCCCC(=O)O)C[C@@H]1OC[C@H](C[C@@H]2O[C@H]2[C@@H](C)[C@H](C)O)[C@@H](O)[C@H]1O | -1.37% | 
C=CC[N@@+]12CC[C@@]34c5ccccc5N5/C=C6/[C@H]7C[C@H]8[C@@]9(CC[N@@+]8(CC=C)C/C7=C/CO)c7ccccc7N(/C=C(/[C@@H](C[C@@H]31)/C(=C\CO)C2)[C@H]54)[C@@H]69 | -5.53% [at 21.2 µM] | 
COc1ccc2c(=O)c(C)c(-c3ccccc3)oc2c1CN(C)C | -22.5% | 
COc1ccc([C@@H]2CC(=O)c3c(O)cc(O[C@@H]4O[C@H](CO[C@@H]5O[C@@H](C)[C@H](O)[C@@H](O)[C@H]5O)[C@@H](O)[C@H](O)[C@H]4O)cc3O2)cc1O | 2.14% [at 21.2 µM] | 
CCOC(=O)[C@@H](N)CS | -7.73% | 
CO/N=C(\C(=O)N[C@@H]1C(=O)N2C(C(=O)O)=C(C[N+]3(C)CCCC3)CS[C@H]12)c1csc(N)n1 | 1.12% | 
